# Measurements from PubChem BioAssay (NCATS).
# Results filed as inconclusive are left out. A call without a number means that no potency is given here. The source made the active and inactive calls. Unless noted, calls follow the shape of the dose curve; as a rule, active = well fitted curve in the direction sought with a large enough effect; inconclusive = small, poorly fitted or top-dose-only effect, or another doubt; inactive = no such curve, though single readings can be large; an effect the other way counts as inactive or inconclusive.
# Key:
# [1] = molecular target: Calcium and integrin-binding protein 1 (Homo sapiens) (UniProt Q99828); assay: Primary qHTS for Identification of Calcium Integrin Binding Protein 1 (CIB1) Competitor (AID 1508620);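 also: GST tagged CIB1 binding a fluorescein labelled alphaIIb integrin peptide tracer; top concentration of the series differs between compounds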
# Chain of Calcium and integrin-binding protein 1 (Homo sapiens) (Q99828 whole entry, looked up): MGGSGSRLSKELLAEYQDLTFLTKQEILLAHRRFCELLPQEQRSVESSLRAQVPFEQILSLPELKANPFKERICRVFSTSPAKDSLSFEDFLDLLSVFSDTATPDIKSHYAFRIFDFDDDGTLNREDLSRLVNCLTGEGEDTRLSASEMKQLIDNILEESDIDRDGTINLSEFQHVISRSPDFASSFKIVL
# In short: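 Fluorescence polarization competition: CIB1-GST (1 uM final) preincubated with compound 15 min at room temperature, then FITC-labeled alphaIIb peptide (100 nM final) added for another 15 min. Polarization read at Ex 480/Em 540.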
# [2] = molecular target: Lysosomal acid glucosylceramidase (Homo sapiens) (UniProt P04062); assay: Glucocerebrosidase-p2 (AID 348; in the data active = potency below about 10 µM; also: potency is read from the fitted curve at half-maximal effect); conditions: purified GBA, blue fluorogenic substrate, 40 min
# Chain of Lysosomal acid glucosylceramidase (Homo sapiens) (P04062 whole entry, looked up): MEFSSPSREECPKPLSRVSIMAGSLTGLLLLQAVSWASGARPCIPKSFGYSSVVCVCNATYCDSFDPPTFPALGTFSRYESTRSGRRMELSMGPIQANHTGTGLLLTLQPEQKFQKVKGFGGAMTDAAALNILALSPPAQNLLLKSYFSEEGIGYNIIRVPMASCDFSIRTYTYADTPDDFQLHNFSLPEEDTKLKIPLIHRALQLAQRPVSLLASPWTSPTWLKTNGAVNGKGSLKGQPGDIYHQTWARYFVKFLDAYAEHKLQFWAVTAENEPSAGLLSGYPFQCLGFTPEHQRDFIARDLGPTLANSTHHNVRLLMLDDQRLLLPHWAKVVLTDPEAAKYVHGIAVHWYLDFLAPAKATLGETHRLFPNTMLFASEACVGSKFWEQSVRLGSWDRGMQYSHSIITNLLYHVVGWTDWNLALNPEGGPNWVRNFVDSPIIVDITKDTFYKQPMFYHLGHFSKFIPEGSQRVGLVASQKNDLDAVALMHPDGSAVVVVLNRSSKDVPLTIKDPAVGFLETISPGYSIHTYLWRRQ
# In short: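 Normal human glucocerebrosidase (0.2 nM) with blue fluorogenic substrate (80 uM final) in citrate/phosphate pH 5.9 with 10mM sodium taurocholate, 0.01% tween-20; 40 min RT, NaOH/glycine stop; fluorescence Ex 365/Em 440; AC50 from a titration from 0.6 nM upwards.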
# [3] = molecular target: Glucocorticoid receptor (Homo sapiens) (UniProt P04150); assay: GR-GFP Redistribution (AID 450;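 active = compounds whose dose series gives a full or clear partial fitted curve of increased nuclear translocation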; also: potency is read from the fitted curve at half-maximal effect); conditions: U2OS GR-GFP nuclear translocation, laser cytometry, 2 h
# Chain of Glucocorticoid receptor (Homo sapiens) (P04150 whole entry, looked up, the tested form may be a part): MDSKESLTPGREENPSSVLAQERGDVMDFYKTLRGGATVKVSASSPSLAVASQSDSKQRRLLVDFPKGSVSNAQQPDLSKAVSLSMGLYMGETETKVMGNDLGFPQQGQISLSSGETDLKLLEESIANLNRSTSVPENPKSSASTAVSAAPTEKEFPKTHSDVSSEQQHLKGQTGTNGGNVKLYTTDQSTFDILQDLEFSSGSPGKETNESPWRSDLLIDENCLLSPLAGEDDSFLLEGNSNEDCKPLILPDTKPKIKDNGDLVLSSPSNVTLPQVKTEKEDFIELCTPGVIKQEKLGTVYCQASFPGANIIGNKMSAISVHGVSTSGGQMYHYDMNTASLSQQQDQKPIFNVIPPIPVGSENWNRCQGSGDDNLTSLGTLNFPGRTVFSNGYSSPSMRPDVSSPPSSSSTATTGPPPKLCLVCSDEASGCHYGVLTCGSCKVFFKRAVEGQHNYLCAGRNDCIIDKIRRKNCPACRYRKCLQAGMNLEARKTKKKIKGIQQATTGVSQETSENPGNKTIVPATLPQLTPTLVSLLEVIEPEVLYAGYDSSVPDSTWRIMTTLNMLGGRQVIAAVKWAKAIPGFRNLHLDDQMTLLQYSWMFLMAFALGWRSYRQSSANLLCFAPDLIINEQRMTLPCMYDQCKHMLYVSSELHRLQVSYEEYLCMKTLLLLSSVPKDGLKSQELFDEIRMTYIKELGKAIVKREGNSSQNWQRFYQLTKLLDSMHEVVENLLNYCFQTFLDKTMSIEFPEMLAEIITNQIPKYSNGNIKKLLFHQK
# [4] = molecular target: Glucocorticoid receptor (Homo sapiens) (UniProt P04150); assay: GR-EFC Redistribution (AID 451; calls by dose curve; also: potency is read from the fitted curve at half-maximal effect); conditions: CHO-K1 GR-EFC translocation, beta-gal luminescence, 2 h
# In short: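 CHO-K1 cells stably expressing nuclear-localized β-gal enzyme acceptor and GR fused C-terminally to the enzyme donor fragment; ligand-driven nuclear translocation restores β-gal by complementation. Compounds titrated up to 46 uM final, 2 h at 37 °C; luminescence read.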
# [5] = molecular target: Mitogen-activated protein kinase 10 (Mus musculus) (UniProt Q61831); assay: JNK3 AlphaScreen Assay (AID 530; active = well fitted curve in either direction with a large enough effect, not every such curve was filed as active;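 also: kinase came from lysate of stimulated human HepG2 cells; signal reports phosphorylation of biotinylated GST-cJun 1-79 at Ser73 with 10 µM ATP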)
# In short: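 Biotinylated GST-cJun(1-79) served as substrate for JNK3 in HepG2 lysates stimulated with IL-1beta and TNF-alpha. ATP was 10 uM final, pH 7.6. Ser73 phosphorylation was quantified by AlphaScreen (680 nm excitation).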
# [6] = molecular target: 3',5'-cyclic-AMP phosphodiesterase 4B (Homo sapiens) (UniProt Q07343); assay: qHTS Assay for Inhibitors of PDE-IV (AID 607; active = well fitted activation curve with a large enough effect in the main read-out, with a control signal flat, not every such curve was filed as active)
# Chain of 3',5'-cyclic-AMP phosphodiesterase 4B (Homo sapiens) (Q07343 whole entry, looked up): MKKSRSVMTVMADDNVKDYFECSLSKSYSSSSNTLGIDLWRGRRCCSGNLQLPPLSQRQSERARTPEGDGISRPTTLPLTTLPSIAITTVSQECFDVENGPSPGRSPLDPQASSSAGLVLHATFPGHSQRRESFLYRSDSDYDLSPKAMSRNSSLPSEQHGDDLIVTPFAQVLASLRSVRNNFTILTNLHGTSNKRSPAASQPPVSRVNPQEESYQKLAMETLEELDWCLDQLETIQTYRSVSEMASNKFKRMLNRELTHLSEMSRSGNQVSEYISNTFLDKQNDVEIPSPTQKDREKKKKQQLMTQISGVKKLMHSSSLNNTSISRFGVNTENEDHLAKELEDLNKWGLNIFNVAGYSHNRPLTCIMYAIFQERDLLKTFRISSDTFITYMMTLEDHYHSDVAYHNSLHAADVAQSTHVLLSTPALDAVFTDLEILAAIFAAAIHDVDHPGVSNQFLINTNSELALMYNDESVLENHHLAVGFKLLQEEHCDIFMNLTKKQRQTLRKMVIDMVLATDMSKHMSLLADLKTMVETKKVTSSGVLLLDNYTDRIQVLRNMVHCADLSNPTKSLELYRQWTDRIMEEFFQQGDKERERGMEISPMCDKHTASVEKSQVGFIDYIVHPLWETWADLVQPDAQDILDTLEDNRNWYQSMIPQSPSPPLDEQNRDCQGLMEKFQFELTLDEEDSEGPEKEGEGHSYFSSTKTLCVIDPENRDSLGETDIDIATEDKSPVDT
# In short: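 HEK293 ACTOne cells with CNG channel (1000/well), endogenous PDE4; membrane potential dye, compounds up to 22.9 uM final. Fluorescence Ex 535/Em 590; RO 20-1724 (100 uM final) as reference.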
# [7] = Confirmation and Secondary Assay for Modulators of Hemoglobin Beta Chain Splicing at IVS2 654 locus (AID 910);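 also: per-well total GFP intensity by laser scanning cytometry after 2-day treatment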
# In short: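 HeLa cells stably carrying EGFP interrupted by mutant beta-globin IVS2-654 intron (CMV-driven) were treated with compound for 2 days at 37C; corrected splicing was scored as total peak GFP intensity per well (488 nm excitation, 500-520 nm emission).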
# [8] = Confirmation and Secondary Assay for Modulators of Hemoglobin Beta Chain Splicing at IVS2 705 locus (AID 930);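 also: HeLa cells stably expressing the EGFP-705 splicing reporter; GFP fluorescence per well restored by corrected splicing of the IVS2-705 intron in EGFP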
# In short: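 Fluorescence gain (488 nm laser, 500-520 nm PMT) reflects restored correct splicing of a mutant IVS2-705 intron inside EGFP in stably transfected HeLa cells after 2-day compound treatment.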
# [9] = qHTS Assay for Lipid Storage Modulators (AID 1519; calls by dose curve); conditions: Drosophila S3 cells, BODIPY lipid droplet/cell ratio, laser cytometry, cells loaded with oleic acid
# In short: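 Cells seeded at 5,000 per well were treated with compounds over a concentration series and loaded with oleic acid (400 uM, as added). Lipid droplet fluorescence (488 nm excitation, 500-530 nm channel) was read by laser-scanning cytometry and normalized to 20 uM Triacsin C.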
# [10] = Primary qHTS for small molecule stabilizers of the endoplasmic reticulum resident proteome: Secreted ER Calcium Modulated Protein (SERCaMP) assay (AID 1508630)
# In short: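 The SH-SY5Y reporter protocol was run at 3 concentrations up to 38.3 uM (primary) or 11 concentrations (follow-up): 16 h compound, 100 nM thapsigargin for 4 h, then extracellular luciferase luminescence.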
# [11] = molecular target: Rap guanine nucleotide exchange factor 3 (Homo sapiens) (UniProt O95398); assay: Confirmatory qHTS for agonist of cAMP-regulated guanine nucleotide exchange factor 3 (EPAC1) (AID 1645881);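 also: EPAC1 catalysed release of BODIPY-GDP from Rap1B seen as fluorescence loss; nearly all actives have a fitted effect of over 75% in size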
# Chain of Rap guanine nucleotide exchange factor 3 (Homo sapiens) (O95398 whole entry, looked up): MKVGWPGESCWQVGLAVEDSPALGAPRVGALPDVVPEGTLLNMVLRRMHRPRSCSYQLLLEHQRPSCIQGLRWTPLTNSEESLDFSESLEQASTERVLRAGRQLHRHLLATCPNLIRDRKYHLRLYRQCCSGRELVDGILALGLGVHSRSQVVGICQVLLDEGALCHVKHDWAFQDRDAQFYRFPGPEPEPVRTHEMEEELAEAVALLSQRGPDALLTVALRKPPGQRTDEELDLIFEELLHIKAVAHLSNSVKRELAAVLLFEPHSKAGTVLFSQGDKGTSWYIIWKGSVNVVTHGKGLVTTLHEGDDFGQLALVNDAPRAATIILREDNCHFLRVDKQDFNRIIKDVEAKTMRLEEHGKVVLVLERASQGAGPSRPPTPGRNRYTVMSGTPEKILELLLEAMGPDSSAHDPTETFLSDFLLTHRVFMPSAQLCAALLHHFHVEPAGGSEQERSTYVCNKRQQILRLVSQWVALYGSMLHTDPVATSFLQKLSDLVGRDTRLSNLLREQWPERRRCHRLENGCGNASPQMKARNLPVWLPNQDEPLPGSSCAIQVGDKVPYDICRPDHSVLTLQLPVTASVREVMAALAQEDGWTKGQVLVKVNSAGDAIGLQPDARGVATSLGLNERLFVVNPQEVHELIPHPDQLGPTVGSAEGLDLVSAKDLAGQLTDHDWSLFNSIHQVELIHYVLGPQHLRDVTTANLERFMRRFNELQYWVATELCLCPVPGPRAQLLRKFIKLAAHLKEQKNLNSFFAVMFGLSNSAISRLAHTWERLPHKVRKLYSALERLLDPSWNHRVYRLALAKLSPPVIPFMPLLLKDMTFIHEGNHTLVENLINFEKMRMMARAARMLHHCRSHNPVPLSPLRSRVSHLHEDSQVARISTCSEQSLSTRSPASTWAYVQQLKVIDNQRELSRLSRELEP
# [12] = molecular target: Rap guanine nucleotide exchange factor 4 (Homo sapiens) (UniProt Q8WZA2); assay: Confirmatory qHTS for agonist of cAMP-regulated guanine nucleotide exchange factor 4 (EPAC2) (AID 1645884);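 also: nucleotide exchange releases bodipy-GDP from Rap1 and this lowers its fluorescence; nearly all actives have a fitted effect of over 65% in size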
# Chain of Rap guanine nucleotide exchange factor 4 (Homo sapiens) (Q8WZA2 whole entry, looked up): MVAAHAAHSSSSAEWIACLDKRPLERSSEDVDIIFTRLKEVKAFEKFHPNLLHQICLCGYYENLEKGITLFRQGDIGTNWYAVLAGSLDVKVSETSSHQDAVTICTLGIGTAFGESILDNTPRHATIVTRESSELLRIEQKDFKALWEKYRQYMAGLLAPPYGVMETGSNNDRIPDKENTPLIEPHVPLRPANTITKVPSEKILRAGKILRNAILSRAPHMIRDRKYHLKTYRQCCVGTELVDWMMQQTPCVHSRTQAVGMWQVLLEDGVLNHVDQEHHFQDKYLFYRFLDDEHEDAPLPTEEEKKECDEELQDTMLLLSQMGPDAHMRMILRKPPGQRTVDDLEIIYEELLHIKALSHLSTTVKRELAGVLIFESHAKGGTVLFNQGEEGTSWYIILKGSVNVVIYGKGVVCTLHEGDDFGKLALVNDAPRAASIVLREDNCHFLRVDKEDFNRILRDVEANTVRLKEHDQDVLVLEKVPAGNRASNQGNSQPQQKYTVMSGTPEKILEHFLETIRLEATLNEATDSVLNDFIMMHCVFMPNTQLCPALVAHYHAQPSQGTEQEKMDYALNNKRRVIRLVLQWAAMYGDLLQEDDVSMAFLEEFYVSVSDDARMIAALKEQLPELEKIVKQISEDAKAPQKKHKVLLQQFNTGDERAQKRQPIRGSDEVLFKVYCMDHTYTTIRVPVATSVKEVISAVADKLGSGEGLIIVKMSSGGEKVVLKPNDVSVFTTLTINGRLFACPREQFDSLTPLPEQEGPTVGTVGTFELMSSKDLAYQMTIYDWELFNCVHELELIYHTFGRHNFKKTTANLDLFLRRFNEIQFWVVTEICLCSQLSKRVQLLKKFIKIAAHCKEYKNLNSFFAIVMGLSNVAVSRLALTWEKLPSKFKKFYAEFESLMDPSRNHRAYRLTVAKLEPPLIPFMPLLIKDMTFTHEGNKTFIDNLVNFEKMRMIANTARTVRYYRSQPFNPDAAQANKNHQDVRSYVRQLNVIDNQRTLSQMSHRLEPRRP
# [13] = molecular target: Rap guanine nucleotide exchange factor 4 (Homo sapiens) (UniProt Q8WZA2); assay: Confirmatory qHTS for antagonist of cAMP-regulated guanine nucleotide exchange factor 4 (EPAC2) (AID 1645885); also: nearly all actives have a fitted effect of over 25% in size
# [14] = molecular target: Rap guanine nucleotide exchange factor 3 (Homo sapiens) (UniProt O95398); assay: Counterscreen qHTS for antagonist of cAMP-regulated guanine nucleotide exchange factor 3 (EPAC1) (AID 1645888);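 also: fluorescence loss as bound BODIPY-GDP is released from Rap1B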
# In short: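 Measured: fluorescence of BODIPY-GDP bound to Rap1B, which falls as exchange proceeds. Conditions include 50 uM competing GDP, 5 and 30 min reads, and a later cAMP challenge for antagonist detection.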
structure (smiles),measurement,setting,value
CN(Cc1ccco1)c1ncnc2ccc(-c3ccc4c(c3)OCCO4)cc12,Potency,[1],inactive
c1cncc(CNc2ncnc3ccc(-c4cccnc4)cc23)c1,Potency,[2],> 11.4 µM (inactive)
same,Potency,[3],> 46 µM (inactive)
same,Potency,[4],> 46 µM (inactive)
same,outcome,[5],inactive
same,Potency,[6],inactive
same,outcome,[7],inactive
same,outcome,[8],inactive
same,"activity change, negative = inhibition",[9]; at 57.5 µM (top of the series),7.28% (inactive)
same,max response,[9]; measured here: cell count channel max response,-9.9%
same,max response,[9]; measured here: lipid channel max response,-4.35%
same,Potency,[1],inactive
same,Potency,[10],inactive
O=C1Cc2cc(S(=O)(=O)N3CCNCC3)ccc2N1,Potency,[1],inactive
same,outcome,[11],inactive
same,activation,[12],3.97% [at 17.1 µM] (inactive)
same,"activity change, negative = inhibition",[13],9.22% [at 12.7 µM] (inactive)
same,outcome,[14],inactive
